# Measurements as given in PubChem BioAssay (NCATS).
# Records with an inconclusive call do not appear. A call without a number means that no potency is given here. The source made the active and inactive calls. Calls come from the whole dose curve; as a rule, active = well fitted inhibition curve with a large enough effect; inconclusive = small, poorly fitted or top-dose-only effect; inactive = flat fitted curve, though single readings scatter.
# Tested on: PAD
# Experiment: qHTS profiling for inhibitors of Plasmodium falciparum proliferation (AID 504749); note: nearly all actives have a fitted effect of over 60% in size
# Conditions: P. falciparum in erythrocytes, SYBR Green DNA, 72 h; series mostly up to 28.7 µM
# In short: (§1)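 P. falciparum-infected erythrocytes (0.3% parasitemia, 2.5% hematocrit final) were exposed to compounds for 72 h at 37 C in 5% CO2, then lysed with SYBR Green buffer overnight at room temperature; parasite DNA fluorescence was normalized to artemisinin and DMSO controls.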
# Potency is the fitted concentration of half-maximal effect.
row,Compound,Potency
1,NCCS(=O)(=O)O,inactive
2,CC(C)Cc1ccc(C(C)C(=O)O)cc1 (stereo unspecified),inactive
3,CC(C)NCC(O)c1ccc(O)c(O)c1 (stereo unspecified),inactive
4,NC(=O)OCC(COC(N)=O)c1ccccc1,inactive
5,N[C@@H](Cc1c[nH]c2ccc(O)cc12)C(=O)O,inactive
6,Cc1cnc(C(=O)NCCc2ccc(S(=O)(=O)NC(=O)NC3CCCCC3)cc2)cn1,inactive
7,CCOC(=O)C(C)(C)Oc1ccc(Cl)cc1,inactive
8,CS(=O)(=O)Nc1ccc([N+](=O)[O-])cc1Oc1ccccc1,inactive
9,CC(C)(C)C(=O)Oc1ccc(S(=O)(=O)Nc2ccccc2C(=O)NCC(=O)O)cc1,inactive
10,C[C@](N)(Cc1ccc(O)c(O)c1)C(=O)O,inactive
11,Clc1ccc2nsnc2c1NC1=NCCN1,inactive
12,Cn1cnc2c1c(=O)[nH]c(=O)n2C,inactive
13,CC(C)C(=O)Nc1ccc([N+](=O)[O-])c(C(F)(F)F)c1,inactive
14,COc1ccccc1OCC(O)CN1CCN(CC(=O)Nc2c(C)cccc2C)CC1 (stereo unspecified),inactive
15,COc1ccc2[nH]cc(CCNC(C)=O)c2c1,inactive
16,Cn1c(=O)c2c(ncn2C)n(C)c1=O,inactive
17,COC(=O)Nc1nc2ccc(C(=O)c3cccs3)cc2[nH]1,inactive
18,Clc1ccccc1C(c1ccccc1)(c1ccccc1)n1ccnc1,0.355 µM (active)
19,Nc1nc2c(ncn2COC(CO)CO)c(=O)[nH]1,inactive

row,Compound,Potency
1,NCCCCCC(=O)O,inactive
2,CC12CC3CC(C)(C1)CC(N)(C3)C2,inactive
3,Cc1cc(C(C)(C)C)c(O)c(C)c1CC1=NCCN1,inactive
4,Nc1nnc(-c2cccc(Cl)c2Cl)c(N)n1,inactive
5,CCOC(=O)c1ncn2c1CN(C)C(=O)c1cc(F)ccc1-2,inactive
6,CN(C)c1nc(N(C)C)nc(N(C)C)n1,inactive
7,NS(=O)(=O)c1cc2c(cc1Cl)NCNS2(=O)=O,inactive
8,CN1CCN2c3ccccc3Cc3ccccc3C2C1 (stereo unspecified),inactive
9,Cc1cn([C@H]2C[C@H](N=[N+]=[N-])[C@@H](CO)O2)c(=O)[nH]c1=O,inactive
10,CN(C)C(=N)N=C(N)N,inactive
11,CC[N+](CC)(CC)CCOc1cccc(OCC[N+](CC)(CC)CC)c1OCC[N+](CC)(CC)CC,inactive
12,Cc1ccc(C(=O)Nc2ccc(S(=O)(=O)O)c3cc(S(=O)(=O)O)cc(S(=O)(=O)O)c23)cc1NC(=O)c1cccc(NC(=O)Nc2cccc(C(=O)Nc3cc(C(=O)Nc4ccc(S(=O)(=O)O)c5cc(S(=O)(=O)O)cc(S(=O)(=O)O)c45)ccc3C)c2)c1,inactive
13,NC(=O)NO,inactive
14,CN1C(C(=O)Nc2ccccn2)=C(O)c2ccccc2S1(=O)=O,inactive
15,COc1cc2c(c(OC)c1OC)-c1ccc(OC)c(=O)cc1[C@@H](NC(C)=O)CC2,inactive
16,Cc1cn([C@H]2C=C[C@@H](CO)O2)c(=O)[nH]c1=O,inactive
17,CS(=O)(=O)CCNCc1ccc(-c2ccc3ncnc(Nc4ccc(OCc5cccc(F)c5)c(Cl)c4)c3c2)o1,inactive
18,CCCNCC(O)COc1ccccc1C(=O)CCc1ccccc1 (stereo unspecified),0.398 µM (active)
19,CC(=O)OCC(CCn1cnc2cnc(N)nc21)COC(C)=O,inactive

# Tested on: PC15
# Experiment: as above
# Conditions: P. falciparum in erythrocytes, SYBR Green DNA, 72 h; series mostly up to 28.7 µM
# In short: as §1
row,Compound,Potency
1,NCCS(=O)(=O)O,inactive
2,CC(C)Cc1ccc(C(C)C(=O)O)cc1 (stereo unspecified),inactive
3,CC(C)NCC(O)c1ccc(O)c(O)c1 (stereo unspecified),inactive
4,NC(=O)OCC(COC(N)=O)c1ccccc1,inactive
5,N[C@@H](Cc1c[nH]c2ccc(O)cc12)C(=O)O,inactive
6,Cc1cnc(C(=O)NCCc2ccc(S(=O)(=O)NC(=O)NC3CCCCC3)cc2)cn1,inactive
7,CCOC(=O)C(C)(C)Oc1ccc(Cl)cc1,inactive
8,CS(=O)(=O)Nc1ccc([N+](=O)[O-])cc1Oc1ccccc1,inactive
9,CC(C)(C)C(=O)Oc1ccc(S(=O)(=O)Nc2ccccc2C(=O)NCC(=O)O)cc1,inactive
10,C[C@](N)(Cc1ccc(O)c(O)c1)C(=O)O,inactive
11,Clc1ccc2nsnc2c1NC1=NCCN1,inactive
12,Cn1cnc2c1c(=O)[nH]c(=O)n2C,inactive
13,CC(C)C(=O)Nc1ccc([N+](=O)[O-])c(C(F)(F)F)c1,inactive
14,COc1ccccc1OCC(O)CN1CCN(CC(=O)Nc2c(C)cccc2C)CC1 (stereo unspecified),inactive
15,COc1ccc2[nH]cc(CCNC(C)=O)c2c1,inactive
16,Cn1c(=O)c2c(ncn2C)n(C)c1=O,inactive
17,COC(=O)Nc1nc2ccc(C(=O)c3cccs3)cc2[nH]1,inactive
18,Clc1ccccc1C(c1ccccc1)(c1ccccc1)n1ccnc1,1 µM (active)
19,Nc1nc2c(ncn2COC(CO)CO)c(=O)[nH]1,inactive

row,Compound,Potency
1,NCCCCCC(=O)O,inactive
2,CC12CC3CC(C)(C1)CC(N)(C3)C2,inactive
3,Cc1cc(C(C)(C)C)c(O)c(C)c1CC1=NCCN1,inactive
4,Nc1nnc(-c2cccc(Cl)c2Cl)c(N)n1,inactive
5,CCOC(=O)c1ncn2c1CN(C)C(=O)c1cc(F)ccc1-2,inactive
6,CN(C)c1nc(N(C)C)nc(N(C)C)n1,inactive
7,NS(=O)(=O)c1cc2c(cc1Cl)NCNS2(=O)=O,inactive
8,CN1CCN2c3ccccc3Cc3ccccc3C2C1 (stereo unspecified),inactive
9,Cc1cn([C@H]2C[C@H](N=[N+]=[N-])[C@@H](CO)O2)c(=O)[nH]c1=O,inactive
10,CN(C)C(=N)N=C(N)N,inactive
11,CC[N+](CC)(CC)CCOc1cccc(OCC[N+](CC)(CC)CC)c1OCC[N+](CC)(CC)CC,inactive
12,Cc1ccc(C(=O)Nc2ccc(S(=O)(=O)O)c3cc(S(=O)(=O)O)cc(S(=O)(=O)O)c23)cc1NC(=O)c1cccc(NC(=O)Nc2cccc(C(=O)Nc3cc(C(=O)Nc4ccc(S(=O)(=O)O)c5cc(S(=O)(=O)O)cc(S(=O)(=O)O)c45)ccc3C)c2)c1,inactive
13,NC(=O)NO,inactive
14,CN1C(C(=O)Nc2ccccn2)=C(O)c2ccccc2S1(=O)=O,inactive
15,COc1cc2c(c(OC)c1OC)-c1ccc(OC)c(=O)cc1[C@@H](NC(C)=O)CC2,inactive
16,Cc1cn([C@H]2C=C[C@@H](CO)O2)c(=O)[nH]c1=O,inactive
17,CS(=O)(=O)CCNCc1ccc(-c2ccc3ncnc(Nc4ccc(OCc5cccc(F)c5)c(Cl)c4)c3c2)o1,inactive
18,CCCNCC(O)COc1ccccc1C(=O)CCc1ccccc1 (stereo unspecified),0.708 µM (active)
19,CC(=O)OCC(CCn1cnc2cnc(N)nc21)COC(C)=O,inactive
